# An excerpt weighted towards active compounds, which were near 8.1% of everything screened.
# NOMO-1 viab: STK33 inhibitor candidate reducing NOMO-1 cell viability; 7.5% of 37,000 active; inhibition, % (concentration not given with the values); NOMO-1 AML viability, CellTiter-Glo luminescence, 72 h; in the data active = inhibition above about 80%; inconclusive = no clear call, values can overlap the other calls
# Hedgehog inh: blocks Sonic Hedgehog signaling; Shh-LIGHT2 Gli-luciferase reporter, 30 h; inhibition, % (no concentration beside the values); 2.1% of 22,000 active; AID 2313;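 active = mean inhibition across valid replicates above about 65%, limit read from the data; inconclusive = mean under the limit, yet half or more replicates past it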;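 note: pathway switched on by Shh-conditioned medium diluted 1 in 25 in low serum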
# MITF inh: MITF inhibition; 0.28% of 37,000 active; AID 2240; TRPM1 promoter luciferase, luminescence, 24 h; inhibition, % (no concentration beside the values); in the data active = inhibition above about 85%; inconclusive = no clear call, values can overlap the other calls; inactive = below about 68%;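 note: human melanocyte line stably carrying TRPM1 promoter luciferase reporter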
# * = called active by the depositor; ? = inconclusive; . = not tested or not shown.
SMILES,NOMO-1 viab,Hedgehog inh,MITF inh
C[C@@H]1CN([C@H](C)CO)C(=O)c2cccc(NC(=O)C3CCCCC3)c2O[C@H]1CN(C)Cc1ccc(Cl)c(Cl)c1,?,?,15
C[C@H](CO)N1C[C@H](C)[C@@H](CN(C)Cc2ccc(C(F)(F)F)cc2)Oc2c(NC(=O)Nc3ccccc3)cccc2C1=O,93*,-31,20
C[C@H]1CN([C@@H](C)CO)C(=O)c2cc(NS(=O)(=O)c3ccc(Cl)cc3)ccc2O[C@@H]1CN(C)Cc1ccc(Cl)c(Cl)c1,100*,21,51
CC12CCC(c3c1nn(-c1ccccc1)c3C(F)(F)F)C2(C)C (stereo not given),123*,?,24
C[C@@H]1CN([C@H](C)CO)C(=O)c2cc(NC(=O)Nc3ccccc3)ccc2O[C@H]1CN(C)Cc1ccc(-c2ccccc2)cc1,116*,.,6
CSc1nc(C)nc(N/C=C(\C#N)S(=O)(=O)c2ccc(C)cc2)n1,24,.,-9
COc1ccc(S(=O)(=O)Nc2ccc3c(c2)CC(=O)N([C@H](C)CO)C[C@@H](C)[C@@H](CN(C)Cc2ccc(Oc4ccccc4)cc2)O3)cc1,116*,19,17
Cc1ccc(S(=O)(=O)Nc2ccc3c(c2)CC(=O)N([C@H](C)CO)C[C@@H](C)[C@@H](CN(C)Cc2ccc4c(c2)OCO4)O3)cc1,27,3,-2
COC(=O)c1cc2c(C)nn(-c3ccccc3)c2s1,9,-9,-1
C[C@@H]1CN([C@H](C)CO)C(=O)c2cccc(NC(=O)CCCCCC(=O)Nc3ccccc3N)c2O[C@@H]1CN(C)CC1CC1,46,.,-14
C[C@H](CO)N1C[C@H](C)[C@H](CN(C)CC2CCCCC2)Oc2ccc(NS(=O)(=O)c3ccccc3)cc2CC1=O,29,.,-11
CC(C)C(=O)Nc1ccccc1C(=O)OCc1cccc([N+](=O)[O-])c1,11,.,-28
C[C@@H]1CN([C@@H](C)CO)C(=O)c2cc(NC(=O)Cc3cn(C)c4ccccc34)ccc2O[C@@H]1CN(C)C(=O)Nc1ccc(F)cc1,11,0,5
CC(C(=O)Nc1ccc(Oc2ccccc2)cc1)N1c2cccc3cccc(c23)S1(=O)=O (stereo not given),23,.,30
Cc1ccc(S(=O)(=O)N(C)C[C@@H]2Oc3ccc(NC(=O)Nc4ccc(F)cc4)cc3CC(=O)N([C@@H](C)CO)C[C@@H]2C)cc1,104*,-80,36
C[C@@H]1CN([C@@H](C)CO)C(=O)c2cc(NC(=O)CCCN(C)C)ccc2O[C@H]1CN(C)Cc1ccc(-c2ccccc2)cc1,12,.,-8
Cc1ccc(S(=O)(=O)N(C)C[C@@H]2Oc3c(NC(=O)C4CCCCC4)cccc3C(=O)N([C@H](C)CO)C[C@@H]2C)cc1,35,70*,6
Cc1ccc(S(=O)(=O)N(C)C[C@H]2Oc3ccc(NC(=O)Nc4ccc(F)cc4)cc3CC(=O)N([C@H](C)CO)C[C@H]2C)cc1,-10,34,28
Cc1noc(C)c1S(=O)(=O)Nc1ccc2c(c1)C(=O)N([C@H](C)CO)C[C@H](C)[C@@H](CN(C)Cc1ccccc1)O2,19,7,-4
C[C@H](CO)N1C[C@H](C)[C@H](CN(C)C(=O)NC2CCCCC2)Oc2c(NC(=O)Nc3ccc(C(F)(F)F)cc3)cccc2C1=O,71,-3,-1
Cc1ccc(N(C(C)C(=O)Nc2cc(Cl)ccc2Oc2ccccc2)S(C)(=O)=O)cc1C (stereo not given),58,.,13
COc1cc(CO)ccc1OCC(=O)Nc1ccccc1F,-6,.,-42
COC(=O)[C@@H]1[C@H]2C[C@H]3c4[nH]c5ccccc5c4CCN3C[C@@H]2CC[C@@H]1O,-8,-56,6
COc1ccc(C[C@H](N)C(=O)N[C@H]2[C@@H](O)[C@H](n3cnc4c(N(C)C)ncnc43)O[C@@H]2CO)cc1,120*,85*,102*
COc1cc([N+](=O)[O-])ccc1NC(=S)NCc1cccnc1,20,.,15
CC1(C)CC[C@]2(C(=O)O[C@@H]3O[C@H](CO)[C@@H](O)[C@H](O)[C@H]3O)CC[C@]3(C)C(=CCC4[C@@]5(C)CC[C@H](O[C@@H]6O[C@H](C(=O)O)[C@@H](O[C@@H]7O[C@H](CO)[C@@H](O)[C@H](O)[C@H]7O)[C@H](O)[C@H]6O[C@@H]6O[C@H](CO)[C@@H](O)[C@H](O)[C@H]6O)C(C)(C)C5CC[C@]43C)C2C1 (stereo not given in full),9,-7,-5
COc1ccc(OC(C)C(=O)Nc2cc(C)c(Cl)cc2OC)cc1 (stereo not given),44,.,36
COC(=O)CNS(=O)(=O)c1ccccc1[N+](=O)[O-],112*,.,5
COc1cc(C2OCC3C(c4ccc5c(c4)OCO5)OC(=O)C23)ccc1O (stereo not given),20,-19,-18
